Bioassay records deposited in PubChem by Sanford-Burnham Center for Chemical Genomics.
DUSP3 inh – VHR1 phosphatase inhibitors, primary screen, biochemical, colorimetric, HTS; Dual specificity protein phosphatase 3 (Homo sapiens), P51452; recombinant VHR phosphatase, colorimetric substrate read-out; inhibition, % at 20 µM; 50,000 tested, 0.7% active; AID 1992, 2009; in the data active = inhibition above about 60%
Target sequence (P51452 whole entry, looked up): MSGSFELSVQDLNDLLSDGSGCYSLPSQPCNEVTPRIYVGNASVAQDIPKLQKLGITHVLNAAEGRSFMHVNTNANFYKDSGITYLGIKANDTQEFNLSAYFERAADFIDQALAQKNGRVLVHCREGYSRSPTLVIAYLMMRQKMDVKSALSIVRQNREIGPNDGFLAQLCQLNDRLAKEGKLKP
Large screens that a line does not name were inactive. The sample as a whole holds a higher share of hits than the screen did.

CCC(Oc1ccccc1)C(=O)Nc1ccncc1 (stereo not drawn)	none
COC(=O)c1ccc(N(S(=O)(=O)c2ccc(NC(C)=O)cc2)S(=O)(=O)c2ccc(NC(C)=O)cc2)cc1	none
CCOc1ccc(N2Cc3ccc(C(=O)NN)cc3C2)cc1	DUSP3 inh 91.0
Cc1ccc(S(=O)(=O)Oc2cccc(/C=C3/SC(=S)N(Cc4ccccc4)C3=O)c2)cc1	DUSP3 inh 108
COc1cc(OC)c(OC)cc1CN1CCN(C2CCCCCC2)CC1	none
CCN(CC)c1ccc(NC(=O)c2ccc(-c3cccc(Cl)c3)o2)cc1	none
CN1C(=O)NC(=O)/C(=C/c2ccc(-c3cccc(Cl)c3Cl)o2)C1=O	none
CCC(=O)N1c2ccccc2NC2=C(C(=O)CC(c3ccccc3)C2)C1c1cccc(Br)c1 (stereo not drawn)	none
CC(=O)N1c2ccc3ccccc3c2C2C=CCC2C1c1ccc(Br)cc1 (stereo not drawn)	none
CN1C(=O)/C(=C/C=C/c2ccco2)SC1=S	none
OCCCN=Cc1c(O)n(-c2c(Cl)cccc2Cl)c2ccccc12	none
O=c1c2ccccc2nc(-c2ccccc2F)n1-c1ccc(Cl)cc1	none
CCOC(=O)c1c(NC(=O)CN2C(=O)S/C(=C\c3ccccc3)C2=O)sc2c1CCCC2	none
C/C(=N\NC(=O)c1cccc([N+](=O)[O-])c1)c1ccccn1	none
CCOc1ccc(N2C(=O)/C(=C/c3ccc(I)o3)C(=O)NC2=S)cc1	DUSP3 inh 85
O=C(O)c1cc(-c2cn[nH]c2-c2ccccc2)nc2ccc3ccccc3c12	DUSP3 inh 110
Cc1cccc([N+](=O)[O-])c1N=Cc1ccc(N(C)C)cc1	none
O=C(O)C1Nc2c(C(=O)N3CCCC3)cccc2C2C=CCC12 (stereo not drawn)	none
O=C(N/N=C/c1ccc(/C=N/NC(=O)c2ccc(Br)cc2)cc1)c1ccc(Br)cc1	none
COC(=O)c1c(N)sc2c1CCCC2	none
O=C(Nc1ccccc1)C1C2/C=C\CCCCC21 (stereo not drawn)	DUSP3 inh 100
O=C(Oc1ccc(/C=N/O)cc1)c1ccc(Br)cc1	DUSP3 inh 104
Cc1ccc(C(=O)O)cc1-n1c(C)ccc1C	none
O=C1C=C(NCc2ccc(F)cc2)CC(c2ccccc2)C1 (stereo not drawn)	none
CCn1cc(C=C2C(=O)NC(=S)NC2=O)c2ccccc21	DUSP3 inh 76
Cc1ccc(S(=O)(=O)N2CCN(C(=O)c3cccc(F)c3)CC2)cc1	DUSP3 inh 101
Cc1ccc2occ(C(=O)c3ccccc3C)c(=O)c2c1	none
COc1ccc(COC(=O)NNC(=O)c2ccc(Cl)cc2)cc1	none
C=CCN1C(=O)/C(=C\c2cccn2-c2ccc([N+](=O)[O-])cc2)C(=O)NC1=S	DUSP3 inh 80.0
CCOc1ccc(N2C(=O)CC(N3CCC(C(N)=O)(N4CCCCC4)CC3)C2=O)cc1 (stereo not drawn)	none
Cc1cc(C(=O)O)ccc1-n1c(C)ccc1C	none
C=CCN1C(=O)/C(=C\c2ccc(-c3ccc([N+](=O)[O-])cc3Br)o2)C(=O)NC1=S	none
O=C1C=CC(=O)C(c2cccc(C(F)(F)F)c2)=C1	none
COc1ccccc1/C=C1\SC(=N)N(c2ccc(F)cc2)C1=O	none
COC(=O)C1=C(C)N(C)C(C)=C(C(=O)OC)C1c1cc(Br)c(OC)c(OC)c1	DUSP3 inh 116.2
O=C1C=CC(=O)N1c1ccccc1N1C(=O)C=CC1=O	DUSP3 inh 84.1
CCc1ccc(-c2c(C)sc(N)c2C(=O)OC)cc1	none
O=c1nc(/C=C/c2ccc(N3CCOCC3)cc2)cc(C(F)(F)F)[nH]1	none
COc1ccc(C(=O)NCCN(C)C)cc1OC	none
C=CCN1C(=O)/C(=C\c2ccc(-c3ccc([N+](=O)[O-])cc3)o2)C(=O)NC1=S	DUSP3 inh 62
Cc1cccc(N2C(=O)NC(=O)/C(=C/c3cccn3-c3ccc([N+](=O)[O-])cc3)C2=O)c1	none
CCNC(=O)c1ccc(Cl)cc1Cl	none
OC(COc1ccccc1)CSc1nc2ccccc2s1 (stereo not drawn)	none
CCC(Oc1ccccc1)C(=O)Nc1cc([N+](=O)[O-])ccc1C (stereo not drawn)	none
CN1C(=O)NC(=O)/C(=C/c2ccc(OCC(=O)O)cc2)C1=O	none
O=C(Nc1ccc(Cl)c(Cl)c1)C1C2/C=C\CCCCC21 (stereo not drawn)	none
CCOc1ccc(-c2nc3sc4c(c3c(=O)[nH]2)CCCC4)cc1OCC	none
O=[N+]([O-])c1ccc(-c2ccc(C(=S)N3CCCCC3)o2)cc1	none
COc1cc(C=C2C(=O)NC(=O)NC2=O)ccc1OS(=O)(=O)c1ccc([N+](=O)[O-])cc1	none
COc1cc(NC(=O)c2ccc(Cl)cc2)c(Cl)cc1N=NC1=C(O)CC(C)(C)CC1=O	none
Cc1ccc(OCC(=O)N/N=C\c2cccnc2)cc1	none
CC(C)(C)Nc1nc(Nc2ccccc2)nc(Nc2ccccc2)n1	none
COc1ccc(N2C(=O)/C(=C/c3cn(-c4ccccc4)nc3-c3cccs3)SC2=S)cc1	none
CCOC(=O)C1=C(O)/C(=C/c2ccc(O)cc2)SC1=Nc1ccccc1	none
O=C(N=Nc1c(O)[nH]c2c(Br)cc(Br)cc12)C(O)c1ccccc1 (stereo not drawn)	none
COC(=O)CN(c1cccc(Cl)c1)S(=O)(=O)c1ccccc1	none
CCOC(=O)c1c(NC(=O)c2cccc(OC)c2)sc(C(=O)Nc2ccccc2OC)c1C	none
COc1ccc(NC(=O)c2ccc(N(C)S(=O)(=O)c3ccccc3)cc2)cc1OC	none
COc1ccccc1C=C1C(=O)NC(=S)N(c2ccccc2F)C1=O	none
COc1cccc2c1NC(c1ccccc1Cl)C1CC=CC21 (stereo not drawn)	none
CCOC(=O)c1c(-c2ccccc2)oc2ccc(OC(C)C(=O)OCC)cc12 (stereo not drawn)	none
CN1C(=O)NC(=O)/C(=C/c2ccc(I)o2)C1=O	none
Cc1ccc(N2C(=O)C=CC2=O)c(Br)c1	none
CCOc1ccc(N2C(=O)/C(=C/c3ccc(C(=O)O)cc3)SC2=S)cc1	none
CCOc1ccc(CN2CCN(C(=O)c3ccc(-c4ccccc4)cc3)CC2)cc1	none
O=C(CN1CCN(CCN2C(=O)c3cccc4cccc(c34)C2=O)CC1)c1ccccc1	none
COc1ccc(C2CC(=O)C3=C(C2)Nc2ccccc2NC3c2ccc(OC)c(OC)c2)cc1 (stereo not drawn)	none
COc1ccccc1-c1cc(C(=O)O)c2ccccc2n1	none
COc1ccc(N2C(=O)NC(=O)/C(=C/c3cccc(OC)c3O)C2=O)cc1	none
O=C1N=c2ccccc2=C1c1sc(=S)n(Cc2ccco2)c1O	none
C=CCN1C(=O)/C(=C\c2cn(Cc3ccc([N+](=O)[O-])cc3)c3ccccc23)C(=O)NC1=S	DUSP3 inh 83
CCOC(=O)/C(C#N)=C/c1ccc(OCc2c(C)no[n+]2[O-])cc1	none
C=CCOc1ccc(-c2nc3sc4c(c3c(=O)[nH]2)CCCC4)cc1OC	none
O=C(Nc1ccc(Cl)cc1)c1ccc(-c2cccc(Cl)c2)o1	none
CCCOC(=O)c1ccc(NC(=O)c2ccc(-c3cccc(Cl)c3)o2)cc1	DUSP3 inh 109.3
COc1ccc(/C=C/C(=O)O)cc1S(=O)(=O)NCCO	none
c1ccc(NCc2ccc3c(c2)OCO3)cc1	none
Cc1cc(C)c(S(=O)(=O)Nc2cc(Br)c(O)c3ccccc23)c(C)c1	none
CCCOC(=O)c1c(-c2ccccc2)csc1N	none
COc1ccc(-c2csc(N)c2C(=O)OC(C)C)cc1OC	none
O=C(Cn1c(O)c(N=NC(=O)C(=O)Nc2cccc([N+](=O)[O-])c2)c2ccccc21)Nc1ccccc1	none
CCc1c(C)sc(NC(=O)c2ccc(Cl)cc2)c1C(N)=O	none
O=C1NC(=O)N(c2ccccc2)C(=O)/C1=C\c1ccc(-c2cccc(C(=O)O)c2)o1	none
Cc1ccc(N2CCN(C(=S)c3ccc(-c4cccc([N+](=O)[O-])c4)o3)CC2)cc1	DUSP3 inh 90.9
